According to PubChem BioAssay (NCATS):
For some assays here: Potency and affinity values are given separately. Active and inactive are the calls of the source. No rule for the calls is given here.

Tests used:
[1] = Ebola virus entry assay, green fluorescence channel
[2] = Ebola virus entry assay, blue channel fluorescence
[3] = Ebola virus entry assay, ratio channel
[4] = Ebola virus entry assay, green channel fluorescence
[5] = Ebola virus entry assay, reporter ratio channel; Channel type: primary
[6] = Ebola virus entry assay, blue channel (ratio component)
[7] = qHTS profiling of the MIPE4 collection as inhibitors of Plasmodium falciparum (DD2) proliferation (AID 743345); settings: P. falciparum Dd2 in erythrocytes, SYBR Green DNA, 72 h; at 28.5 µM (top of the series)
In short: (§1)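 Erythrocytes infected with P. falciparum (0.3% parasitemia, 2.5% hematocrit) incubated with compounds 72 h at 37 C, 5% CO2. Lysis with saponin/Triton buffer containing SYBR Green I, overnight at room temperature in the dark; DNA fluorescence (485/535 nm) normalised to 0.29 uM artemisinin and DMSO.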

[8] = qHTS profiling of the MIPE4 collection as inhibitors of Plasmodium falciparum (DD2) proliferation (Rep 2) (AID 743346); settings: P. falciparum Dd2 in erythrocytes, SYBR Green DNA, 72 h; at 28.5 µM (top of the series)
In short: as §1

[9] = qHTS profiling of the MIPE4 collection as inhibitors of Plasmodium falciparum (HB3) proliferation (AID 743347);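 also: plate controls were DMSO vehicle wells for no effect and artemisinin wells for full effect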; settings: P. falciparum HB3 in erythrocytes, SYBR Green DNA, 72 h; at 28.5 µM (top of the series)
In short: as §1
For efficacy in this document: 0% is about no effect.

C/C=C/c1ccc(O)c(OC)c1
inactive: efficacy [1] 19% | outcome [2] | outcome [3] | outcome [4] | outcome [5] | outcome [6]

O=C(O)C1CCC1
inactive: efficacy [1] -19% | outcome [2] | outcome [3] | outcome [4] | outcome [5] | outcome [6]

CC[N+](CC)(CC(=O)Nc1c(C)cccc1C)Cc1ccccc1
inactive: efficacy [1] -14.7% | outcome [2] | outcome [3] | outcome [4] | outcome [5] | outcome [6]

FC(F)(F)C(F)(F)C(F)(F)C(F)(F)C(F)(F)C(F)(F)C(F)(F)C(F)(F)Br
inactive: efficacy [1] -14.2% | outcome [2] | outcome [3] | outcome [4] | outcome [5] | outcome [6]

CCCCC(=O)O[C@]1(C(=O)CO)[C@@H](C)C[C@H]2[C@@H]3CCC4=CC(=O)C=C[C@]4(C)[C@@]3(F)[C@@H](O)C[C@@]21C
inactive: efficacy [1] 22.2% | outcome [2] | outcome [3] | outcome [4] | outcome [5] | outcome [6]

COc1cc(CC#N)cc(OC)c1OC
inactive: efficacy [1] -13.1% | outcome [2] | outcome [3] | outcome [4] | outcome [5] | outcome [6]

COc1cc(C(=O)NCCCCCC(=O)O)cc(OC)c1OC
inactive: efficacy [1] -33.5% | outcome [2] | outcome [3] | outcome [4] | outcome [5] | outcome [6]

C=CCSCC1Nc2cc(Cl)c(S(N)(=O)=O)cc2S(=O)(=O)N1 (stereo not given)
inactive: efficacy [1] -29.5% | outcome [2] | outcome [3] | outcome [4] | outcome [5] | outcome [6]

CC(=O)Nc1cccc(O)c1
inactive: efficacy [1] 28% | outcome [2] | outcome [3] | outcome [4] | outcome [5] | outcome [6]

Nc1ccc(N)cc1
inactive: efficacy [1] 15.4% | outcome [2] | outcome [3] | outcome [4] | outcome [5] | outcome [6]

CC(C)c1cc2c(cc1S(=O)(=O)O)[C@@]1(C)CCC[C@@](C)(C(=O)O)[C@@H]1CC2
inactive: efficacy [1] -15.6% | outcome [2] | outcome [3] | outcome [4] | outcome [5] | outcome [6]

Cc1c(Cn2ccnc2)c2ccccc2n1CCC(=O)O
inactive: efficacy [1] 14% | outcome [2] | outcome [3] | outcome [4] | outcome [5] | outcome [6]

Cc1c(F)cc2c(=O)c(C(=O)O)cn3c2c1CCC3C (stereo not given)
inactive: efficacy [1] 17.9% | outcome [2] | outcome [3] | outcome [4] | outcome [5] | outcome [6]

Cc1cc(O)c(C)c(C)c1O
inactive: efficacy [1] -20.2% | outcome [2] | outcome [3] | outcome [4] | outcome [5] | outcome [6]

CC(CC(C(N)=O)(c1ccccc1)c1ccccc1)N(C)C (stereo not given)
inactive: efficacy [1] 13% | outcome [2] | outcome [3] | outcome [4] | outcome [5] | outcome [6]

NC(=O)NNc1ccccc1
inactive: efficacy [1] -21.6% | outcome [2] | outcome [3] | outcome [4] | outcome [5] | outcome [6]

CCc1cccc2c3c([nH]c12)C(CC)(CC(=O)O)OCC3 (stereo not given)
inactive: efficacy [1] 8.5% | outcome [2] | outcome [3] | outcome [4] | outcome [5] | outcome [6]

CC(Cc1ccc2c(c1)OCO2)NO (stereo not given)
inactive: efficacy [1] -23.6% | outcome [2] | outcome [3] | outcome [4] | outcome [5] | outcome [6]

COc1ccc([C@@H]2Sc3ccccc3NC(=O)[C@@H]2O)cc1
inactive: efficacy [1] -10.4% | outcome [2] | outcome [3] | outcome [4] | outcome [5] | outcome [6]

Oc1ccc2[nH]cc(CCCCN3CC=C(c4ccccc4)CC3)c2c1
inactive: efficacy [1] 50.4%
active: AC50 [2] 6.31 µM | AC50 [3] 8.91 µM | AC50 [5] 8.91 µM

CCCCN1CCCC1C(=O)Nc1c(C)cc(C)cc1C (stereo not given)
inactive: efficacy [1] 111% | outcome [2] | outcome [3] | outcome [5]

CC(C)=CCNc1ncnc2c1ncn2[C@@H]1O[C@H](CO)[C@@H](O)[C@H]1O
inactive: efficacy [1] 38.7% | outcome [2] | outcome [3] | outcome [4] | outcome [5] | outcome [6]

c1ccc([C@H]2CN3CCSC3=N2)cc1
inactive: efficacy [1] -38.1% | outcome [2] | outcome [3] | outcome [4] | outcome [5] | outcome [6]

CCCCCOc1ccc(C2SC(=O)NC2=O)cc1OCC (stereo not given)
inactive: efficacy [1] 24.1% | outcome [2] | outcome [3] | outcome [4] | outcome [5] | outcome [6]

CCOC(=O)Nc1ccc(NCc2ccc(F)cc2)nc1N
90%: parasite growth remaining, % of DMSO control (lower = more inhibition) [7]
84.5%: parasite growth, % of control (lower = inhibition) [8]
inactive: efficacy [1] 25.7% | outcome [2] | outcome [3] | outcome [4] | outcome [5]
82.7%: growth, % of control [9]

COc1ccc2cc1Oc1ccc(cc1)C[C@H]1c3c(cc4c(c3Oc3cc5c(cc3OC)CCN(C)[C@@H]5C2)OCO4)CCN1C
active: AC50 [2] 1.12 µM | AC50 [3] 1.12 µM | AC50 [5] 1.12 µM
inactive: efficacy [1] 73.2%

COc1cccc2c1C(=O)c1c(O)c3c(c(O)c1C2=O)C[C@@](O)(C(=O)CO)C[C@@H]3O[C@H]1C[C@H](N)[C@H](O[C@@H]2CCCCO2)[C@H](C)O1
inactive: efficacy [1] 15.3% | outcome [2] | outcome [3] | outcome [4] | outcome [5] | outcome [6]

CCOC(CN1CCN(CC(C)C(=O)c2ccccc2)CC1)c1ccccc1 (stereo not given)
active: AC50 [2] 7.08 µM | AC50 [3] 10 µM
inactive: efficacy [1] 11.6% | outcome [4] | outcome [5] | outcome [6]

CC(=O)O[C@H]1CC[C@@]2(C)C(=CC[C@@H]3[C@@H]2CC[C@]2(C)C(C(C)=O)=CC[C@@H]32)C1
inactive: efficacy [1] -13.1% | outcome [2] | outcome [3] | outcome [4] | outcome [5] | outcome [6]
